The full ranking holds about 8,300 sequences; the median of “log2 fold change of degron read counts, EGFP-low vs EGFP+ sorted cells (limma voom), compound-induced degradation” is about -1.1, and the highest 2% start at about 3.2. Only a selection was taken, and the highest values are over-represented in it overall.
T1: CRBN, Q96SW2
T1 chain: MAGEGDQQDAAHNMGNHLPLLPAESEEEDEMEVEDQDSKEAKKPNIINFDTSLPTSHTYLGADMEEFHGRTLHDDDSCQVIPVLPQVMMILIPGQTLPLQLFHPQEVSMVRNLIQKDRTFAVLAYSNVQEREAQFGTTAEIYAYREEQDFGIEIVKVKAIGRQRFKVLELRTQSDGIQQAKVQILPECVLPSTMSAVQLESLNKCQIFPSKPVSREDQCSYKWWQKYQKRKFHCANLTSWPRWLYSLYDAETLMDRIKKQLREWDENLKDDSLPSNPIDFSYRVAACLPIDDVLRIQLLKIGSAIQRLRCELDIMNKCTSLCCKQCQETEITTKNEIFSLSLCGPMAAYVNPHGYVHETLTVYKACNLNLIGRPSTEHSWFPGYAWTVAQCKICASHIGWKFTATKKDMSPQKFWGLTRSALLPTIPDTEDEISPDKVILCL


Molecular target: T1, CRBN, Q96SW2
Assay: log2 fold change of degron read counts, EGFP-low vs EGFP+ sorted cells (limma voom), compound-induced degradation; higher = more compound-induced degradation of the degron-EGFP fusion; degrons are variants of IKZF1/3 zinc finger 2; compound dose not given here
Conditions: Jurkat, 18 h
[1] = compound: compound 19 (5-tert-butyl-thalidomide)
[2] = compound: compound 22 (5-morpholino-thalidomide)
[3] = compound: compound 33 (diphenyl IMiD analogue)
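Note: pooled lentiviral library of zinc finger degron-EGFP fusions in mCherry-positive Jurkat cells, FACS-sorted after compound exposure, with degron abundance counted by next-generation sequencing.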

Sequence | log2 fold change of degron read counts [1] | log2 fold change of degron read counts [2] | log2 fold change of degron read counts [3] | log2 fold change of degron read counts (compound: thalidomide)
LQCNQCGFHCTQKGNLLRHIKL [46L_47Q_49N_50Q_52G_53F_54H_55C_67L_, Q9UKT9] | -2.12 | -2.37 | -2.09 | -1.42
FFCNQCGHGFTQKGNLLRHIKL [46F_47F_49N_50Q_52G_53H_54G_55F_67L_, Q9UKT9] | -2.03 | -2.15 | -2.79 | -2.52
LKCPICGFMCTQKGNLLRHIKL [46L_47K_49P_50I_52G_53F_54M_55C_67L_, Q9UKT9] | -1.07 | -2.03 | -1.81 | -0.667
LECPICGFMCTQKGNLLRHIKL [46L_47E_49P_50I_52G_53F_54M_55C_67L_, Q9UKT9] | -0.459 | -0.68 | 1.22 | 2.37
LGCPICGFMCTQKGNLLRHIKL [46L_47G_49P_50I_52G_53F_54M_55C_67L_, Q9UKT9] | 3.42 | 1.83 | 1.01 | 0.537
LVCPICGFMCTQKGNLLRHIKL [46L_47V_49P_50I_52G_53F_54M_55C_67L_, Q9UKT9] | 0.688 | 2.15 | 2.09 | 2.63
LSCPICGFMCTQKGNLLRHIKL [46L_47S_49P_50I_52G_53F_54M_55C_67L_, Q9UKT9] | 1.79 | 1.66 | 1.67 | 1.42
LWCPICGFMCTQKGNLLRHIKL [46L_47W_49P_50I_52G_53F_54M_55C_67L_, Q9UKT9] | 2.86 | 3.37 | 2.86 | 1.56
LTCPICGFMCTQKGNLLRHIKL [46L_47T_49P_50I_52G_53F_54M_55C_67L_, Q9UKT9] | 0.987 | 1.84 | 2.27 | 2.3
LQCPICGFMCTQKGNLLRHIKL [46L_47Q_49P_50I_52G_53F_54M_55C_67L_, Q9UKT9] | 0.655 | 2.15 | 2.04 | 3.55
LYCPICGFMCTQKGNLLRHIKL [46L_47Y_49P_50I_52G_53F_54M_55C_67L_, Q9UKT9] | 3.14 | 2.92 | 2.43 | 1.14
FVCPQCGAFFTQKGNLLRHIKL [46F_47V_49P_50Q_52G_53A_54F_55F_67L_, Q9UKT9] | -1.99 | -1.44 | -0.515 | -0.988
FCCPICGHFFTQKGNLLRHIKL [46F_47C_49P_50I_52G_53H_54F_55F_67L_, Q9UKT9] | -1.42 | -2.1 | -1.42 | -1.48
FACEICGHNFTQKGNLLRHIKL [46F_47A_49E_50I_52G_53H_54N_55F_67L_, Q9UKT9] | -2.91 | -3.62 | -3.22 | -3.1
FECSVCGHHFTQKGNLLRHIKL [46F_47E_49S_50V_52G_53H_54H_55F_67L_, Q9UKT9] | -3.39 | -3.71 | -3.71 | -3.11
FRCPICGHVFTQKGNLLRHIKL [46F_47R_49P_50I_52G_53H_54V_55F_67L_, Q9UKT9] | -2.24 | -2.31 | -0.964 | -1.86

Sequence | log2 fold change of degron read counts [1] | log2 fold change of degron read counts [2] | log2 fold change of degron read counts [3] | log2 fold change of degron read counts (compound: thalidomide)
LACEICGFFCTQKGNLLRHIKL [46L_47A_49E_50I_52G_53F_54F_55C_67L_, Q9UKT9] | 1.23 | 0.591 | 0.235 | 0.329
FKCEICGHCFTQKGNLLRHIKL [46F_47K_49E_50I_52G_53H_54C_55F_67L_, Q9UKT9] | -2.38 | -3.82 | -3.48 | -2.98
FQCEICGHGFTQKGNLLRHIKL [46F_47Q_49E_50I_52G_53H_54G_55F_67L_, Q9UKT9] | -3.85 | -4.27 | -2.95 | -2.21
LFCNQCGFYCTQKGNLLRHIKL [46L_47F_49N_50Q_52G_53F_54Y_55C_67L_, Q9UKT9] | -0.734 | -0.67 | -0.837 | -0.422
FNCPICGARFTQKGNLLRHIKL [46F_47N_49P_50I_52G_53A_54R_55F_67L_, Q9UKT9] | 2.1 | 1.39 | -0.35 | 0.971
FYCPICGARFTQKGNLLRHIKL [46F_47Y_49P_50I_52G_53A_54R_55F_67L_, Q9UKT9] | 2.38 | 2.5 | 0.405 | -0.0683
FQCPICGALFTQKGNLLRHIKL [46F_47Q_49P_50I_52G_53A_54L_55F_67L_, Q9UKT9] | -1.04 | 1.75 | 1.86 | 3.37
FSCPICGARFTQKGNLLRHIKL [46F_47S_49P_50I_52G_53A_54R_55F_67L_, Q9UKT9] | 2.63 | 2.4 | 0.555 | 1.65
FGCPICGARFTQKGNLLRHIKL [46F_47G_49P_50I_52G_53A_54R_55F_67L_, Q9UKT9] | 3.39 | 2.28 | 0.0226 | 1.05
FSCPICGALFTQKGNLLRHIKL [46F_47S_49P_50I_52G_53A_54L_55F_67L_, Q9UKT9] | 0.486 | -0.0754 | 2.59 | 0.134
FVCPICGALFTQKGNLLRHIKL [46F_47V_49P_50I_52G_53A_54L_55F_67L_, Q9UKT9] | -0.961 | 0.498 | 1.25 | 1.5
FECPICGARFTQKGNLLRHIKL [46F_47E_49P_50I_52G_53A_54R_55F_67L_, Q9UKT9] | 0.918 | -0.107 | 1.75 | 3.37
FVCPICGARFTQKGNLLRHIKL [46F_47V_49P_50I_52G_53A_54R_55F_67L_, Q9UKT9] | 0.924 | 2.47 | 0.874 | 2.71
FWCPICGARFTQKGNLLRHIKL [46F_47W_49P_50I_52G_53A_54R_55F_67L_, Q9UKT9] | 2.78 | 3.66 | 1.23 | 1.15
FLCPICGARFTQKGNLLRHIKL [46F_47L_49P_50I_52G_53A_54R_55F_67L_, Q9UKT9] | 0.407 | -0.333 | 0.469 | 1.92
FRCPICGARFTQKGNLLRHIKL [46F_47R_49P_50I_52G_53A_54R_55F_67L_, Q9UKT9] | -0.853 | -0.665 | -0.334 | 0.377

— the supplement of paper PMC12645437, “Orthogonal IMiD-Degron Pairs Induce Selective Protein Degradation in Cells” (ACS Chemical Biology, 2025)
